# Screening results as filed in PubChem BioAssay.
# An excerpt weighted towards active compounds, which were near 3% of everything screened.
# 12-LOX inh = Primary qHTS assay for inhibitors of human arachidonate 12S-lipoxygenase (ALOX12): Round 2; Polyunsaturated fatty acid lipoxygenase ALOX12 (Homo sapiens), P18054; purified 12hLO, xylenol orange hydroperoxide absorbance; Potency, µM (top dose mostly 108 µM), for inactives: at the top dose activity change, negative = inhibition, most hits filed as inhibitors; 1.1% of 580,000 active; AID 1671190, 2021; active = well fitted inhibition curve with a large enough effect; inconclusive = small, poorly fitted or top-dose-only effect, or another doubt; inactive = no such curve, though single readings can be large or run the other way; also: potency is read from the fitted curve at half-maximal effect; % is scaled to controls: 0 for no effect and ±100 for the full control effect
#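 Purified human 12hLO (150 nM final) in 25 mM Hepes, 0.01% Triton X-100, pH 7.0 was preincubated 15 min at room temperature with compound. Then 40 uM arachidonic acid was added, 30 min. Hydroperoxide was read by Fe-XO absorbance ratio 573/405 nm.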
# hERG WT inh = qHTS for Inhibitors of KCHN2 3.1: Wildtype qHTS | Voltage-gated inwardly rectifying potassium channel KCNH2 (Homo sapiens), Q12809 | AID 720551, 2013 | U2OS, BacMam KCNH2, thallium flux FluxOr; hits give low values | 0.37% of 340,000 active | activity change, % at 1.84 µM;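 active = maximum activity change below -70%; inconclusive = maximum activity change between -70% and -50%; inactive = maximum activity change above -50%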; also: % is scaled to controls: 0 for no effect and ±100 for the full control effect
# Target sequence (Q12809 whole entry, looked up): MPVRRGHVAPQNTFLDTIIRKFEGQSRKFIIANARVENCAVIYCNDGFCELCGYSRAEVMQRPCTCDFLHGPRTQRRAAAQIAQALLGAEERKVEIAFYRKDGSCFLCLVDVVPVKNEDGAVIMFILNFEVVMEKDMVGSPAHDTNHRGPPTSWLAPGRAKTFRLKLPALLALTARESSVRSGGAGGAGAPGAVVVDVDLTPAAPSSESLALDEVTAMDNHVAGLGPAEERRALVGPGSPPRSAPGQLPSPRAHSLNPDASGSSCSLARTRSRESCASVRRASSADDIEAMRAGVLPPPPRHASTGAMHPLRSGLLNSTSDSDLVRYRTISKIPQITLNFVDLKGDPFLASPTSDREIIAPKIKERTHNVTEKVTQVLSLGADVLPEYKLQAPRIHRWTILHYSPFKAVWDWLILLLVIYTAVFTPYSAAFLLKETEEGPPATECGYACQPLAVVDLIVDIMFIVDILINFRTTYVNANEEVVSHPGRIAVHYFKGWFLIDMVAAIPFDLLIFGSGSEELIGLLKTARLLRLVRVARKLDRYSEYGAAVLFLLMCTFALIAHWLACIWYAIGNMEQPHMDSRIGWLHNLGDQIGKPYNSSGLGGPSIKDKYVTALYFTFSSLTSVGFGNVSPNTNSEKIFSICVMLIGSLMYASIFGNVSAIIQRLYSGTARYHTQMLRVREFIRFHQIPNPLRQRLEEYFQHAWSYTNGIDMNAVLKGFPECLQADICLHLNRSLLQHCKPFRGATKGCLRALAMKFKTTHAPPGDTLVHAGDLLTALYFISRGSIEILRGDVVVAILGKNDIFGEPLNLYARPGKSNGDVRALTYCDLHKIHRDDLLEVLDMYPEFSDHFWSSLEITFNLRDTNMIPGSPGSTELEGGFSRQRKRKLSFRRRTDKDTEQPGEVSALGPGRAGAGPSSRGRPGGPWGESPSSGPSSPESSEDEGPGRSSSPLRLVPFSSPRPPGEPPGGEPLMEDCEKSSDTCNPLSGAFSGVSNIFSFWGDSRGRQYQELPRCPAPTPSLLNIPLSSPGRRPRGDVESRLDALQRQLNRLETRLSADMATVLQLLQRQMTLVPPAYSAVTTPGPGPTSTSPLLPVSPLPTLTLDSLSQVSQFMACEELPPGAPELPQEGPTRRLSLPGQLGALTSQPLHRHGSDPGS
#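 U2OS cells were transduced with wild-type KCNH2 virus (2.03 x 10^8 / mL) for 4 h at room temperature, then cultured overnight at 37 C. Thallium flux was read with FluxOr dye. Rate constants were normalized to DMSO controls.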
# LDHA inh = qHTS assay for inhibitors of human lactate dehydrogenase. 0.15% of 480,000 active. L-lactate dehydrogenase A chain (Homo sapiens), P00338. purified LDHA, NADH/diaphorase-resazurin fluorescence; hits give low values. AID 1347041, 2019. activity change, % (values are at about 110 or 230 µM); in the data active = activity change below about -30%; inconclusive = mostly about -25% to -30%;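 also: plate controls were DMSO wells for no effect and wells without enzyme for full effect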
#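 Human LDH5 at 2 nM final in Tris HCl pH 7.4 with 0.06 mM NADH and 0.2 mM pyruvate, reacted 5 minutes at room temperature. Remaining NADH coupled via diaphorase/resazurin; resorufin fluorescence read at 0 and 20 minutes, normalized to enzyme-free and DMSO wells.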
# Chronic BCR inh = qHTS Assay to Find Inhibitors of Chronic Active B-Cell Receptor Signaling; ABC-DLBCL IkBa-CBG/CBR reporter, luminescence ratio, 4 h; Potency, µM (top dose mostly 46.1 µM), without a hit: top-dose activity change, negative = inhibition, hits mostly inhibitors; 0.05% of 340,000 active; active = well fitted inhibition curve with a large enough effect in the signal ratio, with a control signal flat, not every such curve was filed as active; inconclusive = small, poorly fitted or top-dose-only effect, or effect the other way, or a change in a side signal; the % refers to the signal ratio;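 also: potency is read from the fitted curve at half-maximal effect; plate controls were basal doxycycline-induced cells for no effect and cells given 10 µM MG132 for full effect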
#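 Concentration-response series (up to 46 uM) were applied to TMD8 dual-reporter cells for 4 h at 37C with doxycycline. Green/red ratio, after filter-overlap correction, defined %Activity; red signal alone was normalised to basal cells and zero luminescence.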
# ClpP mod = qHTS Assay for Activators of ClpP | purified B. subtilis ClpP, FRET peptide cleavage, 20 min | Potency, µM (highest dose often 57.5 µM), inactives show at the top dose activity change, negative = active | 1.9% of 340,000 active; active = well fitted falling curve with a large enough effect; inconclusive = small, poorly fitted or top-dose-only effect; inactive = no such curve, though single readings can be large or run the other way; also: potency is read from the fitted curve at half-maximal effect; the source files actives as falling curves though it sought activators and does not explain the sign; nearly all actives have a fitted effect of over 65% in size
#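 ClpP 10 microg/mL final, pH 8 Tris/KCl buffer with BSA, glycerol, Tween-20; compound pinned in; FRET-FV substrate; RT 20 min; Ex320/Em430; ΔFRET vs ADEP 5.8 microM, DMSO, no enzyme.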
# KCNH2 3.1 block = qHTS for Inhibitors of KCHN2 3.1: Mutant qHTS; Potassium voltage-gated channel subfamily H member 2, brain isoform KCNH2 3.1 (human); U2OS KCNH2 3.1, thallium flux FluxOr; hits give low values; activity change, % (tested at about 1.8 µM); 0.95% of 340,000 active;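 active = maximum activity change below -70%; inconclusive = maximum activity change from -70% to -50%; inactive = maximum activity change above -50%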;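 also: thallium influx rate constant from kinetic fluorescence after stimulation buffer; % is scaled to controls: 0 for no effect and ±100 for the full control effect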
#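 U2OS cells transduced with KCNH2 3.1 mutant virus (1.77 x 10^8 /mL, 4 h), plated overnight at 37 C, loaded 45 min with FluxOr dye plus Red40 quencher. Thallium flux rate constant from kinetic reads after stimulation buffer, normalised to controls.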
# Active calls of the source: *; i = inactive; ? = inconclusive; . = not tested or not shown; [ ] = remark or other dose.
SMILES,12-LOX inh,hERG WT inh,LDHA inh,Chronic BCR inh,ClpP mod,KCNH2 3.1 block
Clc1cccc(-c2nnc(SC/C=C/c3ccccc3)n2Cc2ccco2)c1,?,-17,4,?,1%,-98*
O=C(OCc1ccc([N+](=O)[O-])cc1)c1cc(S(=O)(=O)N2CCCCC2)ccc1N1CCOCC1,-25%,-93*,-5,1%,2%,-80*
CCC(=O)NCc1ccc(-c2nc3ccccc3s2)cc1,-12%,.,-31*,.,.,.
Fc1ccc(N/N=C/c2ccc(Br)cc2)c(F)c1,?,.,0,.,.,.
CC(C)Cn1c(N)c(C(=O)CSc2nc3ccccc3n2C)c(=O)n(C)c1=O,3%,22,-9,8%,-1%,-15
O=C1Nc2ccccc2O[C@H]2C[C@@H]1N(C(=O)NCc1ccccc1)C2,-4%[176 µM],.,.,.,.,.
COc1ccc(NC(=O)CN(Cc2ccc3c(c2)OCO3)C2CCCC2)cc1,?,.,2,.,.,.
CCN(C(=O)CCNC(=O)c1ccccc1C)C12CC3CC(CC(C3)C1)C2,?,.,12,.,.,.
COCCN1C(=O)NC(c2ccccc2OC)C2=C1COC2=O (stereo not given),9%,.,.,.,.,.
Cc1cc(=O)oc2cc(OCC3CC(c4ccc(Br)cc4)=NO3)ccc12 (stereo not given),-14%,-19,-2,0%,28µM*,-9
CC(=O)C1=C(O)C(=O)N(c2cc(C(C)(C)C)on2)C1c1ccc(C(C)C)cc1 (stereo not given),.,-4,4,-1%,2%,-13
Cc1[nH]c2ccccc2c1C(c1ccc(O)cc1)c1c(C)[nH]c2ccccc12,14µM*,.,11,.,.,.
NC(=O)c1cccn1Cc1ccccc1Cl,-9%,-301*,-2,-1%,1%,2
O=C(C1CC1)N1c2ccccc2Sc2ccccc21,23%,4,-14,0%,.,-83*
CC(C)c1nc(C#N)c(NCC(c2ccccc2Cl)N2CCOCC2)o1 (stereo not given),?,.,7,.,.,.
CNC(=O)NC(=O)COC(=O)c1cc(-c2ccco2)nc2ccccc12,16µM*,.,-1,.,.,.
CC(C)C[C@@H]1N[C@H](C(=O)NCCOc2ccccc2)Cc2cn(C)c3cccc1c23,35%[176 µM],.,.,.,.,.
Cc1ccc(-c2cc(C(=O)Nc3ccc(C(N)=O)cc3)c3ccccc3n2)o1,7.9µM*,.,-2,.,.,.
Cc1cccc(OCc2nc(C)c(C(=O)Nc3cc(C)ccc3C)s2)c1,-8%,.,-35*,.,.,.
Cc1ccc(C(CNC(=O)c2cc(-c3ccc4c(c3)OCCO4)on2)N2CCN(C)CC2)o1 (stereo not given),2%,.,-12,.,.,.
Cc1ccc(C(=O)N2CCC3(CC2)CC(N2CCN(CC(C)C)CC2)CCO3)s1 (stereo not given),19%,.,.,.,.,.
O=C(Nc1ccc2ncnc(N3CCCCC3)c2c1)c1ccc(F)cc1F,26%,.,.,.,.,.
COc1cc(CN2CCN(C(O)(c3ccccc3)c3ccccc3)CC2)cc(OC)c1OC,0%,32,-2,-5%,.,-75*
O=C1CC(c2ccco2)CC2=C1C(c1ccccc1)n1nc(C(F)(F)F)nc1N2 (stereo not given),?,-2,-4,?,25µM*,-17
Cc1ccc(NC(=O)CSc2nc3c(c(=O)[nH]2)CCC3)cc1,-18%,.,-4,.,.,.
SMILES,12-LOX inh,hERG WT inh,LDHA inh,Chronic BCR inh,ClpP mod,KCNH2 3.1 block
CCOc1cc(/C=C/C(=O)c2ccc(F)cc2)cc(Br)c1OC,-4%,.,3,.,.,.
COc1ccc(C(=O)N2CCN(C3CCCCC3)CC2)cc1OC,0.63µM*,-11,-23,?,-2%,-75*
CC(C)C[C@H]1CN=C(Nc2ccccc2)N1CCCC1CCCC1,-15%,-92*,-5,?,-3%,11
Cc1[nH]c(=S)sc1Cc1cccc(C(F)(F)F)c1,25µM*,.,8,.,.,.
CCOc1ccc2[nH]c(=O)c(C(c3nnnn3C3CCCCC3)N3CCN(CC)CC3)cc2c1 (stereo not given),-26%,33,4,1%,25µM*,3
O=c1c2ccccc2nc(/C=C/c2ccc(Cl)cc2)n1CCO,0%,-1,-4,3%,32µM*,-6
CC(C)(C)C(=O)CSc1nccc(C(F)(F)F)n1,?,.,10,.,.,.
C/C(=N/NC(=O)CNC(=O)/C=C/c1ccco1)c1ccc(Cl)cc1,-16%,12,-2,-10%,28µM*,-5
O=S(=O)(O)c1ccc(O)c2cc(Nc3ccccc3)ccc12,32µM*,5,23,.,.,8
CC(C)CCOc1cccc(N)c1,?,.,9,.,.,.
CCN(CC)CCCNC(=O)C1CCC(CNS(=O)(=O)c2c(C)cc(C)cc2C)CC1 (stereo not given),-24%,10,-7,0%,-1%,-12
COc1cc(NC(=O)c2ccc(NC(=O)N3CCSc4ncccc43)cc2)cc(OC)c1,?,.,4,.,32µM*,.
O=C(O)CCC(=O)Nc1ccc(-c2nnc(-c3ccco3)o2)cc1,24%[57.4 µM],-2,-4,-1%,5%,1
O=C(CSc1nc2ccccc2[nH]1)NCCc1ccc(Cl)cc1,-14%,-121*,2,-2%,2%,-30
O=[N+]([O-])c1cc([N+](=O)[O-])c2oc(-c3ccccc3)c(Br)c2c1O,.,-1,-68*,?,.,-11
CC1=C(C#N)C(C)C2=C(CC(C)(C)CC2=O)N1 (stereo not given),0%,6,-3,12%,18µM*,-5
CC(=O)Nc1ccc(CNc2nc(NC(C)C)nc3cc(-c4ccccc4)sc23)cc1,45µM*,.,2,.,?,.
O=C(CCCN1C(=O)/C(=C\c2ccco2)SC1=S)Nc1ccc(O)cc1C(=O)O,28µM*,-1,22,1%,.,-12
